# Screening data as filed in PubChem BioAssay.
# Many of the other results were omitted from the sample, so hits are more common in it than they were.
# FECH block – inhibitors of human ferrochelatase, primary screen, biochemical, purified FECH, Ni-mesoporphyrin absorbance. Ferrochelatase, mitochondrial (Homo sapiens), P22830. Ni-mesoporphyrin absorbance 550 nm. calls only at 10 µM (by protocol). 3.3% of 20,000 active. AID 1671448, 2021;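 active = enzyme reaction rate more than 3 SD below the solvent-only control wells on the same plate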;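 also: lower slope than DMSO wells means FECH inhibition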
# Target sequence (P22830 whole entry, looked up): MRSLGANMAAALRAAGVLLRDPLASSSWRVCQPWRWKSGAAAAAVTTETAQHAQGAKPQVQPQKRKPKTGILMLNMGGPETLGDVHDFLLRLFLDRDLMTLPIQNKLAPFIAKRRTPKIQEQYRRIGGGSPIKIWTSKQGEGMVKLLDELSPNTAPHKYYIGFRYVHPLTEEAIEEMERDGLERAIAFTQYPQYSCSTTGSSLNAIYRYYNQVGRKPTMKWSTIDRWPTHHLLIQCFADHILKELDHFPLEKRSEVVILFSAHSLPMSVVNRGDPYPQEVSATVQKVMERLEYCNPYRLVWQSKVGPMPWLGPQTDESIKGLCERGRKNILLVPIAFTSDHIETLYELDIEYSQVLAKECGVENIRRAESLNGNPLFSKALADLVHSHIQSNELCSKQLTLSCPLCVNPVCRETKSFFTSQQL
# * = called active by the depositor; i = inactive; + = active, no number.
SMILES,FECH block
CCc1c(C)nc2ncnn2c1Sc1ccc(NC(=O)Nc2cccc(Cl)c2)cc1,i
CCOc1cccc(CN2CCC(Cc3nnc(SC)n3C)CC2)c1O,i
COc1ccc(NC(=O)CN2CCN(Cc3cccc(C)c3)S2(=O)=O)cc1Cl,+
Cc1cccc(C)c1NCc1cc(=O)n2[nH]c(NCc3ccc(F)cc3)nc2n1,i
Cc1cccc(-c2nc3nc(CNC(C)C)cc(=O)n3[nH]2)c1,i
O=C(NCCc1csc(-c2cccnc2)n1)C1CNCCO1 (configuration not stated),i
CCn1cnnc1CCNC(=O)c1cn(Cc2ccccc2F)nn1,i
Cc1cc(C)cc(NC(=O)CSc2ncnc3nc(N(C)C)sc23)c1,i
c1ccc(-c2nccn2CCc2cccs2)nc1,i
Cn1nnnc1SCCNC(=O)c1cnn2ccn(C)c12,i
O=C(CN1CCN(Cc2ccccc2F)S1(=O)=O)Nc1ccc(F)c(Cl)c1,i
C/C=C(\C)CN1CCC(OCc2cccnc2)CC1,i
CSc1cccc(NC(=O)CN2CCN(Cc3ccccc3)S2(=O)=O)c1,i
CCCn1cnc2nc(CSc3ccccc3NC(=O)c3ccccc3)cc(=O)n21,i
Cc1ccnc(N2CCC(C(=O)Nc3ccc(S(N)(=O)=O)cc3)CC2)n1,i
CCOc1ccc(C(=O)N2Cc3cnc(CC(C)C)nc3C2)o1,i
Cc1ccc(S(=O)(=O)Nc2ccc(Sc3c(C)c(C)nc4ncnn34)cc2)cc1,i
Cc1cccc(N2CCN(c3ncc(NS(=O)(=O)c4cc(F)ccc4C)cc3C(=O)O)CC2C)c1 (configuration not stated),+
O=S(=O)(c1cccc2nonc12)N1CCCn2cncc2C1,i
Cc1ccc(CN2c3ccccc3-c3nc(SCC(=O)Nc4ccc(C)c(Cl)c4)ncc3S2(=O)=O)cc1,i
O=C(Nc1ccccc1Br)N1CCC(n2cnc3cccnc32)CC1,i
Cc1c(Cl)cccc1NCc1cc(=O)n2[nH]c(-c3ccc(C(C)(C)C)cc3)nc2n1,i
Cc1cc(C)c2nc(N3CCC(C(=O)NCCc4ccc(S(N)(=O)=O)cc4)CC3)sc2c1,i
CN(C)c1ccc(CNC(=O)CN2C(=O)c3cccnc3Sc3ccccc32)cc1,+
Cc1ccc(NCc2cc(=O)n3[nH]c(-c4ccccc4C)nc3n2)cc1Cl,i
SMILES,FECH block
Cc1ccc(S(=O)(=O)N(Cc2ccccc2C)c2nc3nc(C)cc(C)n3n2)cc1,+
CCc1ccc(Cn2c(CNS(=O)(=O)c3ccc(CC)cc3)nc3cccnc32)cc1,i
COC(=O)CN1CCC(NC(=O)c2ccc3c(c2)CC(C)O3)CC1 (configuration not stated),i
O=C(CN1c2ccc(F)cc2-c2ccccc2S1(=O)=O)Nc1ccccc1Oc1ccccc1,+
O=C1CC2(CCN(C(=O)C/C=C/c3ccccc3)CC2)CN1,i
Cc1ccc(CN2CCCN(CC(=O)Nc3ccc(C)cc3)S2(=O)=O)cc1,+
CN1CCN(CCNC(=O)c2ccc(CN3C(=O)CCn4nc(-c5cccc(Cl)c5)cc43)cc2)CC1,i
CN1CCN(C(=O)c2[nH]cnc2C(=O)NCC(C)(C)C)CC1,i
CCc1cc(Sc2ccc(NC(=O)Nc3ccccc3F)cc2)n2ncnc2n1,i
CCS(=O)(=O)N1CCC2(CCCN(Cc3cc(OC)ccc3F)C2)C1 (configuration not stated),i
O=C(NC1CCCCC1)c1nc[nH]c1C(=O)NCc1ccccc1,+
Fc1ccc(C2(c3noc(CCN4CCCCO4)n3)CCOC2)cc1 (configuration not stated),i
NS(=O)(=O)c1ccc(CCNC(=O)CCCN2C(=O)c3cccnc3Sc3ccccc32)cc1,i
COc1ccc(S(=O)(=O)Nc2cnc(N3CCCCCC3)c(C(=O)O)c2)cc1,i
CCc1c(C)nc2ncnn2c1Sc1ccc(NC(=O)Nc2ccc3c(c2)OCCO3)cc1,+
NS(=O)(=O)c1ccc(NC(=O)c2c(-c3ccccc3)c(-c3ccccc3)n[nH]c2=O)cc1,i
CC(C)CCNC(=O)c1nc[nH]c1C(=O)NCC1CC1,i
O=C1C[C@H]2CC[C@@H](CN1)N2Cc1ccc(OCc2ccccn2)cc1,i
CC(c1cccc(-c2cccc3c(N)ccnc23)c1)N(C)C (configuration not stated),+
Cc1cc(C)c(CN2CCC3(CCNC(=O)CC3)CC2)c(C)c1,+
COc1ccc(N2C(=O)N(CC(=O)NCCc3ccccc3)c3ccccc3S2(=O)=O)cc1OC,i
NS(=O)(=O)c1ccc(NC(=O)c2ccc(-c3nc(-c4ccccc4)no3)cc2)cc1,i
Cc1ccsc1C(=O)N1CCC(n2cc(C(C)(C)O)nn2)CC1,i
Cc1ccc(NC(=O)Cc2csc(NC(=O)Nc3cccc(Cl)c3)n2)cc1C,i
Cc1cc(C)cc(NC(=O)NCCn2c(-c3ccncc3)nc3cccnc32)c1,i
SMILES,FECH block
Nc1cncc(-n2ccnc2-c2ccccn2)c1,i
O=C(CCc1n[nH]c2c1CCCC2)NCc1ccc2c(c1)OCO2,i
CCn1c(=O)n(-c2ccc(C)c(C)c2)c2nc(C)nc(C(N)=O)c21,i
COc1ccc(CNc2nc3nc(CNc4cccc(OC)c4)cc(=O)n3[nH]2)cc1,i
CCN(CC)c1nc(Nc2ccc(OC)cc2)c2cnn(-c3ccccc3)c2n1,+
Cc1ccccc1Cn1cc(C(=O)Nc2cc(F)ccc2F)ccc1=O,i
CN1CCCn2nc(C(=O)N3CCCC(OCc4ccccn4)C3)cc2C1 (configuration not stated),i
O=C(NCCc1nc2cccnc2n1Cc1ccccc1)Nc1cccc(F)c1,i
Cc1ncnc2c1ncn2-c1cc(O)c(F)c(F)c1,i
CC(C)(C)c1ccc(-c2nc3nc(CN4CCCCC4)cc(=O)n3[nH]2)cc1,i
CC(=O)N1c2ccc(S(=O)(=O)N3CCOCC3)cc2CC1C(=O)N1CCOCC1 (configuration not stated),i
Cc1ccc(CNS(=O)(=O)c2ccc3c(c2)CCN3C(=O)CCC(=O)N2CCOCC2)cc1,i
CNC(=O)C1CCC(Cn2c(=O)c3sccc3n(CC(=O)NC3CCCCC3)c2=O)CC1 (configuration not stated),i
Cc1ccc(S(=O)(=O)CC(=O)Nc2sc3c(c2-c2nc4ccccc4s2)CCN(C)C3)cc1,i
COc1ccccc1CNC(=O)c1[nH]cnc1C(=O)NC1CCCCC1,+
Cc1cc(N(C)C)nc(N2CCN(S(=O)(=O)c3ccc(Oc4ccccc4)cc3)CC2)n1,i
CC(=O)N1c2ccc(S(=O)(=O)N3CCOCC3)cc2CC1C(=O)NCCN1CCCC1 (configuration not stated),+
CCC(=O)Nc1nc2n(n1)C(c1ccccc1)C=C(c1ccc(Cl)cc1)N2 (configuration not stated),i
Cc1[nH]cnc1C1CC(=O)Nc2cc3c(cc21)CCc1ccccc1N3 (configuration not stated),i
O=C(Nc1nc2n(n1)C(c1ccc(F)cc1)C=C(c1ccc(Cl)cc1)N2)c1ccccc1 (configuration not stated),i
CSc1nc(Nc2ccc(N3CCCC3)cc2)c(C#N)c(-c2ccc(C)cc2)n1,i
Cc1cc(N2CCC3(CC2)N=C(N(C)C)NC3=O)nc(-c2cccnc2)n1,i
CC(=O)c1ccc(NC(=O)Cn2c(C(=O)OC(C)C)cc3ccsc32)cc1,+
Cc1ccc(NCc2cc(=O)n3[nH]c(NCc4ccc(F)cc4)nc3n2)cc1C,i
